{"source": "paper PMC4336329", "about": "(PLoS ONE, 2015)", "note": "The campaign covered roughly 310,000 compounds. About 14,000 (4.5%) showed an effect of 50% or more. Effects have a minus sign here. Many of the other results were omitted from the sample, so strong results are more common in it than they were.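 Further: peak tail current of the secondary pulse compared with the same well before compound.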", "data": [{"biological_target": "human ether-à-go-go-related gene (hERG) potassium channel (human, UniProt Q12809)", "sequence (Q12809 whole entry, looked up)": "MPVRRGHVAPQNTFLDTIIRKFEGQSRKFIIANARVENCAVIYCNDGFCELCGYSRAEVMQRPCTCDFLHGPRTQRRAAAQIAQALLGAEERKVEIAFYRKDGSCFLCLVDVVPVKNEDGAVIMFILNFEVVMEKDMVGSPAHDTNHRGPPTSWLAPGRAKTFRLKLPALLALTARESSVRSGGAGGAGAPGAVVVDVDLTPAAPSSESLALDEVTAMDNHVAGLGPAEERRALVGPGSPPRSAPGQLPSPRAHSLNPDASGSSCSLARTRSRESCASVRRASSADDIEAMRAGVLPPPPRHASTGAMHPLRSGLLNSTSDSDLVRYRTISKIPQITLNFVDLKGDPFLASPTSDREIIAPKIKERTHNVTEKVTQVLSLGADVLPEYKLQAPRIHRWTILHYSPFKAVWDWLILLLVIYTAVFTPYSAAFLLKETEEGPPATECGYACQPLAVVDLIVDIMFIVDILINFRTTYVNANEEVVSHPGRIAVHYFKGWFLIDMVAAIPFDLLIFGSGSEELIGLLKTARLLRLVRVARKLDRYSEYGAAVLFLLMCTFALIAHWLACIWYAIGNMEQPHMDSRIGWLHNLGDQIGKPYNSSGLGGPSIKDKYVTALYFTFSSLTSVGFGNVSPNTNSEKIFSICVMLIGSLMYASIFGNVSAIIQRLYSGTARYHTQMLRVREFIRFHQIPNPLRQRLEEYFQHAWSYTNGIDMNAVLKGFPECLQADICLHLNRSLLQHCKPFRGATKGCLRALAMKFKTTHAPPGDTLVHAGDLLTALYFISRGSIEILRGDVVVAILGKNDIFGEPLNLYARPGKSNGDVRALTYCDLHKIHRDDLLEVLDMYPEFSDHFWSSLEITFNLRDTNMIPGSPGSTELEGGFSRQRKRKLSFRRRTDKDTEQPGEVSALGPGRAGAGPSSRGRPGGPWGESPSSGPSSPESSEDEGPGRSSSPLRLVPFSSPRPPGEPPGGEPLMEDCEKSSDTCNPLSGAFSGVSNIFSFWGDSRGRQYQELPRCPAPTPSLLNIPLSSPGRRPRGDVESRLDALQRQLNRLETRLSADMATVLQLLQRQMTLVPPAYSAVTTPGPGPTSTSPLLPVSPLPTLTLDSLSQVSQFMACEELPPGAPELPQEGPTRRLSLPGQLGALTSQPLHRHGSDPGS", "assay": "primary screen, population patch clamp on CHO cells stably expressing hERG; higher = less effect of the substance", "units": {"hERG current change (%, negative = inhibition) at 10uM": "%"}, "values": [{"compound": "Cc1cc(C)n(-c2cc(N3CCN(C(=O)c4cccc(Br)c4)CC3)ccc2[N+](=O)[O-])n1", "hERG current change (%, negative = inhibition) at 10uM": -67.6}, {"compound": "Cc1ccccc1C(=O)N1CCC(C(=O)N2CCN(c3ncccn3)CC2)CC1", "hERG current change (%, negative = inhibition) at 10uM": 7.94}, {"compound": "COc1ccc(OC)c2sc(N(CCCN(C)C)C(=O)c3ccc(S(=O)(=O)N4CCc5ccccc5C4)cc3)nc12.Cl", "hERG current change (%, negative = inhibition) at 10uM": -8.54}, {"compound": "O=C(c1ccccc1)c1ccc(OCC(O)CN2CCN(S(=O)(=O)N3CCCCC3)CC2)cc1", "note": "(centres unmarked)", "hERG current change (%, negative = inhibition) at 10uM": -73.5}, {"compound": "CC1CCN(C(=O)c2ccc(CS(=O)(=O)Cc3ccccc3)cc2)CC1", "hERG current change (%, negative = inhibition) at 10uM": -33.6}, {"compound": "CC(C)C(=O)Nc1ncc2c(n1)CC(c1cccs1)CC2=O", "note": "(centres unmarked)", "hERG current change (%, negative = inhibition) at 10uM": -17.3}, {"compound": "O=C(COc1ccc(Br)cc1CO)Nc1ccccc1F", "hERG current change (%, negative = inhibition) at 10uM": -2.36}, {"compound": "COc1ccc(-c2[nH]ncc2CN2CCC(O)(c3ccc(Cl)cc3)CC2)cc1", "hERG current change (%, negative = inhibition) at 10uM": -71.8}, {"compound": "CCOc1ccc(C(Nc2ccc(C)cc2)P2(=O)OCC(C)(C)CO2)cc1", "note": "(centres unmarked)", "hERG current change (%, negative = inhibition) at 10uM": 4.67}, {"compound": "CC(C)N1CCN(Cc2ccc3c(c2)OCCO3)CC1CCO", "note": "(centres unmarked)", "hERG current change (%, negative = inhibition) at 10uM": 3.63}, {"compound": "CCc1ccc(NC(=O)NCCCN2CCCC2=O)cc1", "hERG current change (%, negative = inhibition) at 10uM": 0.255}, {"compound": "OCCOCCNc1ncnc2c1cnn2-c1ccccc1", "hERG current change (%, negative = inhibition) at 10uM": 9.79}, {"compound": "Cc1cc(C)c(C)c(S(=O)(=O)NCc2ccc(C(=O)N3CCOCC3)cc2)c1C", "hERG current change (%, negative = inhibition) at 10uM": -4.97}, {"compound": "COc1ccc(-c2noc(=O)n2Cc2ccc(C#N)cc2)cc1", "hERG current change (%, negative = inhibition) at 10uM": -70.1}, {"compound": "O=C1CN(C(=O)CSc2nc3ccccc3c(=O)n2CC2CCCO2)c2ccccc2N1", "note": "(centres unmarked)", "hERG current change (%, negative = inhibition) at 10uM": -31.3}, {"compound": "CC1(C)CC(N2CCCC2)=CC(=[N+]2CCCC2)C1.[I-]", "hERG current change (%, negative = inhibition) at 10uM": -12.1}, {"compound": "Cc1noc(C)c1CCC(=O)N1CCCC(N2CCN(c3ccc(F)cc3)CC2)C1", "note": "(centres unmarked)", "hERG current change (%, negative = inhibition) at 10uM": -53.4}, {"compound": "O=S(=O)(c1ccc2ccccc2c1)N1CCN(S(=O)(=O)N2CCOCC2)CC1", "hERG current change (%, negative = inhibition) at 10uM": -0.31}, {"compound": "CCCCN(CCCC)C(=O)CN(C)S(=O)(=O)c1ccc2c(c1)n(C)c(=O)c(=O)n2C", "hERG current change (%, negative = inhibition) at 10uM": -37}, {"compound": "CC(=O)O.CC(=O)Oc1ccc2c(c1)OC(c1ccccc1)CC21CC(C)(C)NC(=O)N1", "note": "(centres unmarked)", "hERG current change (%, negative = inhibition) at 10uM": 3.82}, {"compound": "CCCCCN(C(=O)CCC(=O)OCCOc1ccccc1Cl)c1c(N)n(CCCC)c(=O)[nH]c1=O", "hERG current change (%, negative = inhibition) at 10uM": -41.3}, {"compound": "O=C(NCc1n[nH]c(=S)n1-c1ccc(Cl)c(Cl)c1)c1ccc(S(=O)(=O)N2CCOCC2)cc1", "hERG current change (%, negative = inhibition) at 10uM": 14.5}, {"compound": "CCn1cc(C(=O)NCCC(C)C)c(=O)c2cc(F)c(N3CCN(C(=O)c4ccco4)CC3)cc21", "hERG current change (%, negative = inhibition) at 10uM": -11.3}, {"compound": "O=C(NCc1ccccn1)c1c(Cl)cccc1Cl", "hERG current change (%, negative = inhibition) at 10uM": 2.78}, {"compound": "COc1ccc(CN(Cc2ccccn2)C(=O)CN2C(=O)C(C)Oc3ccccc32)cc1", "note": "(centres unmarked)", "hERG current change (%, negative = inhibition) at 10uM": -3.36}, {"compound": "O=C1C2CCCCN2C(=O)N1CCCCN1CCN(c2ccc(F)cc2)CC1", "note": "(centres unmarked)", "hERG current change (%, negative = inhibition) at 10uM": -44}, {"compound": "COc1ccc(C(=O)N/N=C/c2ccc(OC)c(CN3CCN(c4ccc(F)cc4)CC3)c2)cc1", "hERG current change (%, negative = inhibition) at 10uM": -74.2}, {"compound": "OC1(c2ccccc2F)CCN(Cc2nnnn2Cc2ccc(F)cc2)CC1", "hERG current change (%, negative = inhibition) at 10uM": 8.52}, {"compound": "CSc1ccc(Cn2nnc(C(=O)NCc3ccccc3)c2N)cc1", "hERG current change (%, negative = inhibition) at 10uM": -0.141}, {"compound": "Cc1cccc(N2CCN(C(=O)C3CCCN(S(=O)(=O)c4c(C)noc4C)C3)CC2)c1C", "note": "(centres unmarked)", "hERG current change (%, negative = inhibition) at 10uM": -22.3}, {"compound": "CCCCn1c(SCC(N)=O)nc2c(sc3ccccc32)c1=O", "hERG current change (%, negative = inhibition) at 10uM": -12.4}, {"compound": "Nc1nc2ccccc2n1CCOc1ccc(Cl)cc1", "hERG current change (%, negative = inhibition) at 10uM": -51.1}, {"compound": "O=C1CCC(C(=O)N(CCO)Cc2ccccc2)CN1CC1CCCCC1", "note": "(centres unmarked)", "hERG current change (%, negative = inhibition) at 10uM": 11.7}, {"compound": "N#Cc1ccc(OCC(O)CN2CCN(CC(O)COc3ccc(C#N)cc3)CC2)cc1", "note": "(centres unmarked)", "hERG current change (%, negative = inhibition) at 10uM": -86.1}, {"compound": "O=C(CN1CCN(S(=O)(=O)c2ccc(Br)cc2)CC1)Nc1ccccc1F", "hERG current change (%, negative = inhibition) at 10uM": -62.5}, {"compound": "OCC[C@H]1C[C@H](O)[C@@H](O)[C@@]2(OCc3ccccc32)O1", "hERG current change (%, negative = inhibition) at 10uM": 8.35}, {"compound": "COc1ccccc1NC(=O)Nc1ccnn1C1CCCCC1", "hERG current change (%, negative = inhibition) at 10uM": -12.7}, {"compound": "Cc1ccc(C(=O)NCCN2C3=NC[C@H](C)N3C[C@H]2Cc2ccc(O)cc2)cc1Br", "hERG current change (%, negative = inhibition) at 10uM": -8.85}, {"compound": "CCn1ncc(-c2ccnc3cc(C(=O)O)nn23)c1C", "hERG current change (%, negative = inhibition) at 10uM": 12.6}, {"compound": "Cc1ccc(NNC(=O)c2ccno2)c(C)c1", "hERG current change (%, negative = inhibition) at 10uM": 11.1}, {"compound": "COc1ccc(C(=O)Nc2ccc(Cl)c(Cl)c2)c(OC)n1", "hERG current change (%, negative = inhibition) at 10uM": 14.1}, {"compound": "CCOc1ccc(N2CC(C(=O)Nc3c(C)n(C)n(-c4ccccc4)c3=O)CC2=O)cc1", "note": "(centres unmarked)", "hERG current change (%, negative = inhibition) at 10uM": 22.6}, {"compound": "Nn1c(SCC(=O)NC2CCS(=O)(=O)C2)nnc1-c1cccs1", "note": "(centres unmarked)", "hERG current change (%, negative = inhibition) at 10uM": 16.7}, {"compound": "CN(C(=O)C1CCOC1)c1nnc(-c2cnccn2)s1", "note": "(centres unmarked)", "hERG current change (%, negative = inhibition) at 10uM": 11.1}]}]}
